Reference: PubChem BioAssay AID1159580 (chemical genetic matrix, 2015)
In all, about 5,500 compounds went through this assay and about 2,000 (36%) were called active. Inconclusive results (about 18%) are left out. Rule as the data show it: active = normalized growth mostly below about 0.91 (no sharp cut-off); inconclusive = no clear call, values can overlap the other calls; inactive = mostly above about 0.92. This is one part of the list.

Test: chemical genetic growth profiling, strain panel (AID 1159580);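 also: tested at 20 µM; growth read once vehicle control cultures reached saturation at 30 °C; 1 = growth at the plate median or of vehicle wells; lower values mean less growth of the strain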
Conditions: S. cerevisiae deletion strains, growth OD
[1] = locus YAL013W, strain DEP1, active compounds read low
[2] = locus YAL040C, strain CLN3, active compounds read low
[3] = locus YCL061C, strain MRC1 (second series), active compounds read low
[4] = locus YDR363W, strain ESC2, active compounds read low
[5] = locus YER002W, strain NOP16, active compounds read low
[6] = locus YGR078C, strain PAC10, active compounds read low
[7] = locus YNL175C, strain NOP13, active compounds read low
[8] = locus YNL197C, strain WHI3, active compounds read low
[9] = locus YNL224C, strain SQS1, active compounds read low
[10] = locus YOR083W, strain WHI5 (second series), active compounds read low
[11] = locus YMR263W, strain SAP30, active compounds read low
[12] = locus YMR307W, strain GAS1, active compounds read low
[13] = locus YNL322C, strain KRE1, active compounds read low
[14] = locus YPL055C, strain LGE1, active compounds read low
[15] = locus YPL241C, strain CIN2, active compounds read low

Measured: normalized growth

CCC(CO)NC(=O)C1C=C2c3cccc4[nH]cc(c34)CC2N(C)C1 (stereo unspecified)
inactive: [1] 0.986 | [2] 0.999 | [3] 1 | [4] 0.991 | [5] 0.99 | [6] 0.977 | locus YNL128W, strain TEP1, active compounds read low 0.997 | locus YNL153C, strain GIM3, active compounds read low 1.02 | [7] 0.996 | [8] 0.978 | [9] 0.995 | [10] 0.996

O=C1CCC(c2ccc(-n3ccnc3)cc2)=NN1
inactive: [1] 0.984 | [2] 0.943 | [3] 1 | [4] 1 | [5] 1.01 | [11] 1 | [12] 1.05 | [7] 0.987 | [8] 0.979 | [9] 0.994 | [10] 0.994

N[C@@H](COP(=O)(O)O)C(=O)O
inactive: [2] 0.991 | [3] 0.989 | locus YDR150W, strain NUM1, active compounds read low 1.01 | [4] 1.01 | [5] 1 | locus YJR075W, strain HOC1, active compounds read low 0.984 | [7] 1.01 | [8] 0.984 | [9] 0.992 | [13] 1.01 | [10] 1.01 | [14] 1.01 | [15] 0.997

COc1cccc2c(C)cc(=O)[nH]c12
inactive: locus YAL021C, strain ccr4, active compounds read low 1.01 | locus YAL026C, strain drs2, active compounds read low 0.972 | locus YAL030W, strain snc1, active compounds read low 0.977 | locus YBL061C, strain skt5, active compounds read low 0.938 | locus YBR009C, strain hhf1, active compounds read low 0.938 | locus YBR021W, strain FUR4, active compounds read low 1.07 | locus YBR023C, strain chs3, active compounds read low 0.928 | locus YBR171W, strain sec66, active compounds read low 0.963 | locus YBR229C, strain ROT2, active compounds read low 0.969 | locus YBR279W, strain paf1, active compounds read low 0.987 | locus YCL011C, strain gbp2, active compounds read low 0.924 | locus YCL016C, strain dcc1, active compounds read low 0.949 | locus YCL029C, strain bik1, active compounds read low 0.932 | locus YCL061C, strain MRC1, active compounds read low 0.956 | locus YCL069W, strain vba3, active compounds read low 0.98 | locus YCR088W, strain abp1, active compounds read low 0.972 | locus YDL005C, strain med2, active compounds read low 0.992 | locus YDL035C, strain GPR1, active compounds read low 0.958 | locus YDL040C, strain nat1, active compounds read low 0.972 | locus YDL074C, strain BRE1, active compounds read low 0.853 | locus YDL101C, strain DUN1, active compounds read low 0.941 | locus YDL134C, strain PPH21, active compounds read low 0.961 | locus YDL185W, strain tfp1, active compounds read low 0.933 | locus YDR001C, strain nth1, active compounds read low 0.957 | locus YDR069C, strain doa4, active compounds read low 0.971 | locus YDR137W, strain rgp1, active compounds read low 0.847 | locus YDR159W, strain sac3, active compounds read low 0.862 | locus YDR162C, strain NBP2, active compounds read low 0.881 | locus YDR297W, strain sur2, active compounds read low 0.974 | locus YDR318W, strain mcm21, active compounds read low 0.949 | locus YDR334W, strain swr1, active compounds read low 0.978 | locus YDR335W, strain msn5, active compounds read low 0.941 | locus YDR388W, active compounds read low 0.929 | locus YEL003W, strain gim4, active compounds read low 0.971 | locus YEL037C, strain rad23, active compounds read low 0.974 | locus YEL061C, strain CIN8 (second series), active compounds read low 0.969 | locus YEL061C, strain CIN8, active compounds read low 0.963 | locus YER015W, strain faa2, active compounds read low 0.986 | locus YER016W, strain bim1, active compounds read low 0.953 | locus YER110C, active compounds read low 0.946 | locus YER111C, strain swi4, active compounds read low 0.977 | locus YER155C, strain BEM2, active compounds read low 0.946 | locus YER167W, strain BCK2, active compounds read low 0.947 | locus YFR010W, strain ubp6, active compounds read low 0.975 | locus YGL078C, strain dbp3, active compounds read low 0.962 | locus YGL167C, strain pmr1, active compounds read low 0.982 | locus YGL173C, strain kem1, active compounds read low 0.962 | locus YGL227W, strain vid30, active compounds read low 0.961 | locus YGL248W, strain PDE1, active compounds read low 0.919 | [6] 0.904 | locus YGR252W, strain gcn5, active compounds read low 0.874 | locus YHR013C, strain ard1, active compounds read low 0.848 | locus YHR027C, strain rpn1, active compounds read low 0.984 | locus YHR030C, strain SLT2, active compounds read low 0.945 | locus YHR079C, strain IRE1 (second series), active compounds read low 0.933 | locus YHR094C, strain hxt1, active compounds read low 0.953 | locus YHR129C, strain ARP1, active compounds read low 0.936 | locus YIL066C, strain RNR3, active compounds read low 0.929 | locus YIL073C, strain SPO22, active compounds read low 0.812 | locus YIL125W, strain kgd1, active compounds read low 0.96 | locus YIR030C, strain dcg1, active compounds read low 0.954 | locus YJL092W, strain hpr5, active compounds read low 0.972 | locus YJL095W, strain BCK1 (second series), active compounds read low 0.965 | locus YJL115W, strain asf1, active compounds read low 0.981 | locus YJL129C, strain trk1, active compounds read low 0.966 | locus YJL134W, strain LCB3, active compounds read low 0.968 | locus YJL154C, strain vps35, active compounds read low 0.979 | locus YJL164C, strain tpk1, active compounds read low 0.949 | locus YJL168C, strain set2, active compounds read low 0.948 | locus YJL187C, strain SWE1 (second series), active compounds read low 0.908 | locus YJL187C, strain SWE1, active compounds read low 0.989 | locus YJR043C, strain POL32, active compounds read low 0.885 | locus YKL068W, active compounds read low 0.951 | locus YKL085W, strain MDH1 (second series), active compounds read low 0.941 | locus YKL085W, strain MDH1, active compounds read low 0.941 | locus YKL160W, strain elf1, active compounds read low 0.944 | locus YKR026C, strain gcn3, active compounds read low 0.972 | locus YKR091W, strain srl3, active compounds read low 0.981 | locus YLL026W, active compounds read low 0.952 | locus YLL041C, strain sdh2, active compounds read low 0.956 | locus YLR027C, strain aat2, active compounds read low 0.955 | locus YLR039C, strain RIC1, active compounds read low 0.697 | locus YLR058C, strain SHM2, active compounds read low 0.94 | locus YLR102C, strain apc9, active compounds read low 0.942 | locus YLR221C, strain rsa3, active compounds read low 0.949 | locus YLR258W, strain gsy2, active compounds read low 0.941 | locus YLR262C, strain YPT6 (second series), active compounds read low 0.887 | locus YLR262C, strain YPT6, active compounds read low 0.732 | locus YLR268W, strain sec22, active compounds read low 0.9 | locus YLR320W, strain mms22, active compounds read low 0.94 | locus YLR342W, strain FKS1 (second series), active compounds read low 0.838 | locus YLR342W, strain FKS1, active compounds read low 0.957 | locus YLR357W, strain rsc2, active compounds read low 0.974 | locus YLR370C, strain arc18, active compounds read low 0.932 | locus YLR384C, strain iki3, active compounds read low 0.981 | locus YML016C, strain PPZ1, active compounds read low 0.958 | locus YML032C, strain rad52, active compounds read low 0.948 | locus YML124C, strain tub3, active compounds read low 0.952 | locus YMR058W, strain fet3, active compounds read low 0.955 | locus YMR078C, strain ctf18, active compounds read low 0.937 | locus YMR125W, strain sto1, active compounds read low 0.959 | locus YMR129W, active compounds read low 0.958 | locus YMR205C, strain PFK2, active compounds read low 0.958 | locus YMR223W, strain ubp8, active compounds read low 0.942 | locus YMR231W, strain pep5, active compounds read low 1 | [12] 0.974 | locus YNL067W, strain RPL9B, active compounds read low 0.875 | locus YNL209W, strain ssb2, active compounds read low 0.991 | locus YNL248C, strain rpa49, active compounds read low 0.968 | locus YNL250W, strain rad50, active compounds read low 0.925 | locus YNL271C, strain bni1, active compounds read low 0.955 | locus YNL298W, strain CLA4, active compounds read low 0.978 | locus YNL307C, strain MCK1, active compounds read low 0.91 | locus YNL322C, strain KRE1 (second series), active compounds read low 0.977 | [13] 0.971 | locus YNR049C, strain mso1, active compounds read low 0.97 | locus YNR052C, strain pop2, active compounds read low 0.986 | locus YOL012C, strain htz1 1.3 | locus YOL147C, strain pex11, active compounds read low 0.945 | locus YOR001W, strain rrp6, active compounds read low 0.954 | locus YOR061W, strain CKA2, active compounds read low 0.965 | locus YOR069W, strain VPS5, active compounds read low 0.965 | locus YOR070C, strain gyp1, active compounds read low 0.965 | locus YOR080W, strain dia2, active compounds read low 0.983 | locus YOR083W, strain WHI5, active compounds read low 0.929 | locus YOR106W, strain vam3, active compounds read low 0.938 | locus YOR136W, strain idh2, active compounds read low 0.951 | locus YOR144C, strain elg1, active compounds read low 0.964 | locus YOR265W, strain rbl2, active compounds read low 0.966 | locus YOR290C, strain snf2, active compounds read low 0.891 | locus YOR316C, strain cot1, active compounds read low 0.937 | locus YPL051W, strain arl3, active compounds read low 0.938 | [14] 0.775 | locus YPL078C, strain atp4, active compounds read low 0.896 | locus YPL106C, strain sse1, active compounds read low 0.898 | locus YPL240C, strain hsp82, active compounds read low 0.959 | [15] 0.958 | locus YPR119W, strain clb2, active compounds read low 0.937 | locus YPR141C, strain kar3, active compounds read low 0.953 | locus YPR163C, strain tif3, active compounds read low 0.933 | locus YPR167C, strain met16, active compounds read low 0.959
active: locus YBR231C, strain swc5, active compounds read low 0.909 | locus YDL192W, strain arf1, active compounds read low 0.887 | locus YDR101C, strain arx1, active compounds read low 0.908 | locus YDR195W, strain ref2 1.15 [resistant] | locus YDR392W, strain spt3, active compounds read low 0.641 | locus YDR502C, strain sam2, active compounds read low 0.875 | locus YER155C, strain BEM2 (second series), active compounds read low 0.786 | locus YGL086W, strain mad1, active compounds read low 0.889 | locus YGL240W, strain doc1, active compounds read low 0.843 | locus YGL253W, strain hxk2, active compounds read low 0.891 | locus YGR135W, strain pre9, active compounds read low 0.887 | locus YHR142W, strain chs7, active compounds read low 0.835 | locus YHR200W, strain rpn10, active compounds read low 0.919 | locus YJL095W, strain BCK1, active compounds read low 0.793 | locus YJL166W, strain qcr8, active compounds read low 0.891 | locus YKL009W, strain mrt4, active compounds read low 0.874 | locus YKR001C, strain vps1, active compounds read low 0.802 | locus YLL001W, strain dnm1, active compounds read low 0.893 | locus YLR330W, strain CHS5, active compounds read low 0.896 | locus YLR371W, strain rom2, active compounds read low 0.89 | locus YLR418C, strain cdc73, active compounds read low 0.715 | locus YML120C, strain ndi1, active compounds read low 0.911 | [11] 0.855 | locus YNL071W, strain lat1, active compounds read low 0.897 | locus YNL233W, strain BNI4, active compounds read low 0.827 | locus YOL006C, strain TOP1, active compounds read low 0.511 | locus YOR184W, strain ser1, active compounds read low 0.847 | locus YOR270C, strain vph1, active compounds read low 0.714 | strain wtn01, active compounds read low 0.881
